The source of these data is PubChem BioAssay.

In experiment [1] the test system is Human papillomavirus type 1a protein E7 (residues 44-93). Nature of the experiment: HPV1a E7 fragment binders on microarrays, primary screen, biochemical, small-molecule microarray, residues 44-93, 635 nm fluorescence (AID 1108).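 Note: E7 fragment applied at 1 µg/mL in TBST for 1 h at 4 C; score combines spot fluorescence with its signal to noise ratio.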 The following applies: small-molecule microarray binding, fluorescence 635 nm; higher = more signal.
A short description of experiment [2]: modulators of HCV replicon luciferase signal, primary screen, HCV replication inhibitor project, Huh7 cells, luciferase reporter (AID 1109).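 Note: huh7 hepatoma cells harbouring a luciferase neomycin HCV replicon reporter; luciferase luminescence as measure of HCV replicon replication; test concentration not given here.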 The following applies: 48 h, higher = more signal. Background: A replicon is a self-replicating genome or part of one, used to study replication in cells.
In experiment [3] the target is Left-right determination factor 2 (Homo sapiens) (UniProt O00292). The experiment is described as follows: LEFTY2 binders on small-molecule microarrays, primary screen, biochemical, small-molecule microarray, 635 nm fluorescence scan (AID 1110). The following applies: LEFTY2 binding, higher = more signal.
Chain of Left-right determination factor 2 (Homo sapiens) (O00292 whole entry, looked up): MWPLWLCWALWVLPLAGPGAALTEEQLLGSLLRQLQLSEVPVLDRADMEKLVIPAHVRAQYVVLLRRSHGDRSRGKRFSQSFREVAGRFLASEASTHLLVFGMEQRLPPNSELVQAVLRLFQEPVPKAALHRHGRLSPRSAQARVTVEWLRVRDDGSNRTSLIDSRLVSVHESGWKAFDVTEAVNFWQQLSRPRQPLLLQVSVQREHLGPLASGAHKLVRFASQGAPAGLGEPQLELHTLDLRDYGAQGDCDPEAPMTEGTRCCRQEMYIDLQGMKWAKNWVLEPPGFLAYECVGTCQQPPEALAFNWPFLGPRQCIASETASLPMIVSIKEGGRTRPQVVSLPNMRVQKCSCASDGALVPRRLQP
Experiment [4] has as its target Calmodulin-1 (Homo sapiens) (UniProt P0DP23). Nature of the experiment: CALM1 binders on microarrays, EGTA buffer, profiling panel, biochemical, small-molecule microarray, Cy5-labelled CALM1 (AID 1111).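 Note: labelled calmodulin applied in Tris saline Tween buffer holding calcium plus EGTA and DTT.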 The following applies: Cy5-CALM1 binding fluorescence, higher = more signal.
For experiment [5] the target is unchanged. Nature of the experiment: calcium-bound CALM1 binders on microarrays, profiling panel, artefact control for SMM control-protein annotation, biochemical, small-molecule microarray, Cy5-labelled CALM1, plus calcium (AID 1112).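 Note: score merges spot fluorescence with signal to noise from triplicate slides.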 To be noted: Cy5-CALM1 binding fluorescence, higher = more signal.
A short description of experiment [6]: small-molecule microarray binders of probe aWnt5a, primary screen, biochemical, biotinylated probe, 635/667 nm fluorescence (AID 1113).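 Note: score merges 667 nm fluorescence intensity with signal-to-noise per printed feature.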 The following applies: higher = more signal.
Experiment [7] can be described thus: small-molecule microarray binders of probe aShh, primary screen, biochemical, biotinylated probe, 635/667 nm fluorescence (AID 1114).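 Note: probe is biotin-labelled aShh protein from a stem cell growth factor screen; measures binding of labelled protein to compounds printed on the slide; score merges feature fluorescence at 667 nm with signal-to-noise.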 The following applies: higher = more signal.
A short description of experiment [8]: small-molecule microarray binders of probe aNog, primary screen, biochemical, biotinylated probe, 635/667 nm fluorescence (AID 1115).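 Note: probe is biotinylated aNog protein used at 0.15 µg/mL for 1 h at 4 C; z-score combines 667 nm fluorescence of each spot with its signal to noise.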 The following applies: higher = more signal.
The target of experiment [9] is Torsin-1A-interacting protein 1 (Homo sapiens) (UniProt Q5JTV8). Nature of the experiment: LAP1 binders from COS7 cell lysate, primary screen, small-molecule microarray, 635/667 nm fluorescence (AID 1116). To be noted: COS7-hLAP1 lysate binding, 635 nm fluorescence, higher = more signal.
Chain of Torsin-1A-interacting protein 1 (Homo sapiens) (Q5JTV8 whole entry, looked up): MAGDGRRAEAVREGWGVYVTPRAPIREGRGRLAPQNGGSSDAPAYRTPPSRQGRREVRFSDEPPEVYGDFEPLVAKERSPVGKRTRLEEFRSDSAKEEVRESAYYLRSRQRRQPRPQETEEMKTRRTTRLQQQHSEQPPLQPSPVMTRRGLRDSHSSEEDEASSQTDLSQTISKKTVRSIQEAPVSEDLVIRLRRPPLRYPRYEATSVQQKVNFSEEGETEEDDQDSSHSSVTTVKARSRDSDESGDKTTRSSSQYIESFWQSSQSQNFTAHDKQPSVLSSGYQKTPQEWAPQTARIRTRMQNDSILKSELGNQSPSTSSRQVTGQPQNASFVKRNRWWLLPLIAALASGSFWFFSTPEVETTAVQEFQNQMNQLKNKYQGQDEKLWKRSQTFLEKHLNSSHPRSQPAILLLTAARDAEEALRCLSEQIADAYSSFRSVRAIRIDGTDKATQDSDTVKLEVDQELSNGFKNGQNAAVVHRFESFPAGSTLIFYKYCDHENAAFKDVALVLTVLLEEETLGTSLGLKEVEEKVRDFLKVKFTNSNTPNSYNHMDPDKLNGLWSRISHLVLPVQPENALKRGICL
In experiment [10] the target is Alpha-bungarotoxin (Bungarus multicinctus) (UniProt P60615). Nature of the experiment: alpha-bungarotoxin binders on microarray, profiling panel, artefact control for SMM control protein annotation, biochemical, small-molecule microarray, Alexa647 label, 635/667 nm fluorescence (AID 1117). The following applies: alpha-BTX-A647 binding fluorescence, higher = more signal.
Chain of Alpha-bungarotoxin (Bungarus multicinctus) (P60615 whole entry, looked up): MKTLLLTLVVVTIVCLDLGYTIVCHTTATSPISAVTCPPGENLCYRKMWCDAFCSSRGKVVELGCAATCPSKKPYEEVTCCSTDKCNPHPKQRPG

As for `C=CCOC(=O)[C@H]1[C@@H]2C(=O)O[C@@H](c3ccccc3)[C@@H](c3ccccc3)N2[C@@H](c2ccc(OCCOC(=O)[C@@H]3C[C@@H]4C(=O)N[C@@H](CCCCNC(C)=O)C(=O)N4[C@@H]3c3cccc(OCCO)c3)cc2)[C@]12C(=O)Nc1ccccc12`, the composite z-score in experiment [1] is 0.843; in experiment [3], 0.781; in experiment [4] it was 0.258; in [5], 0.121; in experiment [6] it was -0.124; in experiment [7], 0.147. Moreover, the composite z-score was 0.254 in [8], 0.439 in [9] and -0.0506 in experiment [10]. In experiment [2], this compound gave a z-score of -1.48.
As for `Cc1ccc(C(C)CC(O)C2C=CC3C(=O)N(C)C(=O)C3N2Nc2ccccc2)o1` (stereo not given), the composite z-score in experiment [1] is 1.4; in experiment [3] it was 0.79; in experiment [4], 0.0895; in [5], -0.0452; in experiment [6], -0.0057; in experiment [7], -0.0769. The composite z-score in experiment [8] was -0.213; in experiment [9], 0.163; in experiment [10], 0.6. The compound also showed a z-score in experiment [2] of -0.955.
On to `CC1CC/C=C\[C@H]2OC34C=CCN(Cn5nnc6ccccc65)C(=O)[C@H]3N(CCCCCCO)C(=O)[C@@H]4C2C(=O)O1` (stereo not given in full), for which the composite z-score is -0.0257 in experiment [1]; -1.7 in [3]; 0.259 in experiment [4]; 0.659 in experiment [5]; -0.232 in experiment [6]; -0.0709 in experiment [7]. In addition, the figures for the composite z-score in experiment [8], in experiment [9] and in [10] were 0.0021, 0.145 and -0.551, respectively. In addition, in experiment [2], the z-score is 0.0151.
As for `O=C1C2C=CC(C(O)c3c(F)cccc3Cl)N(Nc3ccc([N+](=O)[O-])cc3)C2C(=O)N1c1ccccc1` (stereo not given), the composite z-score was 1.41 in experiment [1]; 0.563 in [3]; 2.16 in [4]; 0.132 in experiment [5]; -0.0222 in [6]; 0.23 in [7]. The figures for the composite z-score in experiment [8], in experiment [9] and in experiment [10] were 0.803, 1.6 and 0.676, respectively. Besides, the z-score in experiment [2] was determined as 0.128.
Consider `O=C(NCC(O)CO)[C@@]1(CCS(=O)(=O)c2ccccc2)N=C(c2ccc(OCCCO)cc2)O[C@H]1c1ccccc1` (stereo not given in full), for which the composite z-score is 1.47 in [1]; -1.15 in [3]; 1.51 in experiment [4]; 1.14 in experiment [5]; 0.0676 in experiment [6]; 0.181 in experiment [7]. Besides, the composite z-score came to 0.0574 in experiment [8], 2.55 in [9] and 3.32 in experiment [10]. Also, the z-score in experiment [2] was 0.0294.
On to `COCCOC(=O)N1C(=O)[C@@]2(c3cc(C#CCC(C(=O)OC)C(=O)OC)ccc31)[C@H](C(N)=O)[C@H]1C(=O)O[C@H](c3ccccc3)[C@H](c3ccccc3)N1[C@@H]2c1ccc(O)cc1`, for which the composite z-score in experiment [1] turned out to be 1.42; in [3], 0.713; in [4], 1.01; in [5], 0.0194; in [6], 0.0179; in experiment [7], 0.0328. Further, the values for the composite z-score in [8], in experiment [9] and in experiment [10] were -0.543, 1.08 and 1.61, respectively. The compound further displayed a z-score in experiment [2] of -2.77.
Turning to `C=C(C)[C@@H]1CC=C(C(O)C2C=CC3C(=O)N(c4ccccc4)C(=O)C3N2Nc2ccc([N+](=O)[O-])cc2)CC1` (stereo not given in full), the composite z-score is 1.46 in experiment [1]; 1.26 in experiment [3]; -0.0515 in [4]; 0.261 in [5]; -0.0222 in experiment [6]; -0.0119 in experiment [7]. Besides, the results for the composite z-score in [8], in [9] and in [10] were 1.24, -0.151 and 0.839, respectively. In experiment [2], this compound showed a z-score of -0.315.
For `COCCOC(=O)N1C(=O)[C@@]2(c3cc(C#CC4(O)CCCCCC4)ccc31)[C@H](c1ccc(O)cc1)N1[C@H](c3ccccc3)[C@H](c3ccccc3)OC(=O)[C@H]1[C@@H]2C(=O)N1CCCCCCC1`, the composite z-score in experiment [1] was -0.622; in experiment [3], 0.298; in experiment [4], -0.39; in experiment [5] it was -0.631; in experiment [6], 0.0742; in [7], 0.0907. Also, the results for the composite z-score in [8], in experiment [9] and in experiment [10] were 2.25, 1.88 and 0.88, respectively. Moreover, in experiment [2], the z-score was -1.05.
Turning to `CCC(CC)C(O)C1C=CC2C(=O)N(c3ccccc3)C(=O)C2N1Nc1ccccc1F` (stereo not given), the composite z-score in experiment [1] was 1.2; in experiment [3], -0.527; in experiment [4], 0.189; in [5], 0.25; in experiment [6], 0.612; in experiment [7], -0.214. In addition, the figures for the composite z-score in experiment [8], in experiment [9] and in experiment [10] were 0.53, 0.447 and 1.39, respectively. The same compound came in with a z-score in [2] of -0.171.
Consider `C=CCN1C(=O)[C@]2(O[C@H](CCn3cc([C@H](O)c4ccccc4)nn3)[C@@H]([Si](C)(C)c3ccc(OC)cc3)[C@@H]2C)c2cc(NC(=O)c3ccc(OC)cc3)ccc21`, for which the composite z-score in experiment [1] was 1.15; in [3], 0.5; in experiment [4] it was -0.0632; in [5] it was -0.564; in experiment [6] it was -0.0748; in experiment [7], -0.221. The composite z-score is -0.124 in experiment [8], 0.725 in [9] and 0.464 in [10]. The compound further displayed a z-score in experiment [2] of -4.74.
Consider `[N-]=[N+]=NCc1ccccc1[C@@H]1OC(c2ccc(OCCCO)cc2)=N[C@]1(Cc1ccccc1N=[N+]=[N-])C(=O)O`, for which the composite z-score in [1] is 0.98; in [3], -0.0061; in experiment [4], 1.4; in [5] it was 0.774; in experiment [6], 0.496; in experiment [7] it was 0.541. In addition, the composite z-score was 1.7 in [8], 0.697 in [9] and 1.55 in experiment [10]. This compound registered a z-score in experiment [2] of -0.909.
As for `COC(=O)[C@@]1(Cc2ccc(F)cc2)[C@H]2c3cc(C(=O)N(C)C)n(C)c3C[C@H]2CN1C(=O)c1ccccc1`, the composite z-score in [1] was 0.0469; in [3] it was -0.21; in experiment [4], 1.1; in [5], 0.815; in experiment [6], 0.0095; in experiment [7], 0.705. The composite z-score was 1.01 in experiment [8], 0.509 in experiment [9] and 0.0278 in experiment [10]. In [2], this compound came in with a z-score of -0.275.
`CC(C)NC(=O)[C@@H]1c2ccccc2C(=O)N(Cc2ccc(OC(F)(F)F)cc2)[C@H]1c1ccc(CO)cc1`: the composite z-score is 0.973 in [1]; 0.39 in experiment [3]; 0.1 in [4]; -0.126 in experiment [5]; 0.265 in experiment [6]; 0.637 in experiment [7]. Besides, the composite z-score in experiment [8] was -0.486; in experiment [9], 0.673; in [10], 0.589. The z-score in experiment [2] is -0.779.
With `C=CC1c2cc(O)c(OC)cc2CCN1C` (stereo not given), the composite z-score in experiment [1] was -0.728; in experiment [3] it was -0.94; in [4], 0.504; in [5] it was 1.04; in experiment [6] it was -0.112; in experiment [7], -0.243. The composite z-score in [8] is -0.348; in [9], 0.381; in experiment [10] it was -0.383. Moreover, the z-score in [2] was -1.02.
Turning to `N#Cc1ccc(NN2C(C(O)C3CC=CCC3)C=CC3C(=O)N(c4ccccc4)C(=O)C32)cc1` (stereo not given), the composite z-score in [1] was 1.48; in [3] it was 0.0779; in experiment [4] it was 0.0301; in experiment [5] it was -0.753; in experiment [6], -0.13; in experiment [7], 0.0639. Further, the composite z-score stood at 0.313 in experiment [8], 0.102 in experiment [9] and 1.17 in experiment [10]. This compound also returned a z-score in [2] of -0.137.
Consider `COCCOC(=O)N1C(=O)[C@@]2(c3cc(C#CCCO)ccc31)[C@H](C(N)=O)[C@H]1C(=O)O[C@H](c3ccccc3)[C@H](c3ccccc3)N1[C@@H]2c1ccccc1OCCO`, for which the composite z-score was 0.99 in [1]; 0.432 in experiment [3]; 1.03 in [4]; 0.114 in [5]; -0.0445 in [6]; -0.0165 in experiment [7]. Further, the composite z-score worked out at 0.135 in experiment [8], 1.08 in experiment [9] and 2.08 in experiment [10]. The compound further had a z-score in experiment [2] of -2.12.
Consider `C=CCNC(=O)[C@H]1[C@@H]2C(=O)O[C@@H](c3ccccc3)[C@@H](c3ccccc3)N2[C@@H](c2ccc(OCCO)cc2)[C@]12C(=O)Nc1ccc(C#CC3(O)CCCCCC3)cc12`, for which the composite z-score was 1.24 in experiment [1]; 0.954 in [3]; 1.29 in experiment [4]; 0.229 in experiment [5]; -0.0607 in experiment [6]; -0.0146 in experiment [7]. The composite z-score turned out to be 0.74 in [8], 1.47 in experiment [9] and 1.74 in experiment [10]. The z-score in experiment [2] was -2.33.
